This is part of a sample that, as a whole, favours compounds with a hit. Of some 79,000 tested, about 15% had one in any assay. Cut-off read from the data, not from the text of the source: active = growth inhibition above about 70%; inactive = the rest. Where a SMILES comes first, the peptide text is derived from it. [ ]: non-standard residue; d: D form. ξ: configuration not given here. ξF = NC(Cc1ccccc1)C(=O)O
What was measured:
[1] = NCI Yeast Anticancer Drug Screen. Data for the rad50 strain (AID 155);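 note: 0% = growth of vehicle-only cultures of the same strain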; details: S. cerevisiae rad50 strain growth inhibition; at 50.0 µM; stronger effect = higher value
How it was run: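 Vehicle-treated cultures provide the reference for the growth inhibition reported for compound-exposed, repair-deficient yeast.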

[2] = NCI Yeast Anticancer Drug Screen. Data for the mec2-1 strain (AID 157); details: S. cerevisiae mec2-1 strain, at 50.0 µM, stronger effect = higher value
How it was run: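 Using mec2-1 yeast: add compound, measure growth, express inhibition versus vehicle-treated cultures.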

[3] = NCI Yeast Anticancer Drug Screen. Data for the sgs1 mgt1 strain (AID 161);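 note: 0% = growth of cultures given vehicle only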; details: S. cerevisiae sgs1 mgt1 strain, at 50.0 µM, stronger effect = higher value
How it was run: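 Growth of a repair-deficient yeast mutant was monitored after compound treatment and expressed as inhibition relative to vehicle-treated cultures.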

[4] = NCI Yeast Anticancer Drug Screen. Data for the cln2 rad14 strain (AID 165);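 note: 0% = growth equal to vehicle treated cultures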; details: S. cerevisiae cln2 rad14 strain, at 50.0 µM, stronger effect = higher value
How it was run: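 Yeast strain cln2 rad14, bearing defects in cell cycle control and DNA repair, serves as the test system; values reflect growth inhibition compared with vehicle.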

[5] = NCI Yeast Anticancer Drug Screen. Data for the bub3 strain (AID 167); details: S. cerevisiae bub3 mutant strain, at 50.0 µM, stronger effect = higher value
How it was run: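 Mutant yeast screening strain plus compound; vehicle-treated cultures serve as the 0% inhibition reference.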

[6] = NCI Yeast Anticancer Drug Screen. Data for the mlh1 rad18 strain (AID 175); details: S. cerevisiae mlh1 rad18 strain growth inhibition; at 50.0 µM; stronger effect = higher value
How it was run: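 Steps: expose repair-defective yeast to compound; measure growth; express inhibition against vehicle-treated controls.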

Measured: growth inhibition

Cn1c(-c2ccccc2)c/c(=N\NS(C)(=O)=O)c2cc(S(=O)(=O)O)ccc21
inactive: [1] -7.1% | [2] -27.7% | [3] -0.25% | [4] -3% | [5] 11.2% | [6] 10.2%

CCCC(C)C(O)CC (configuration not stated)
inactive: [1] -27.1% | [2] -28.9% | [3] 7.45% | [4] 13.3% | [5] -19.5% | [6] -10%

Nc1nc2c(c(=O)[nH]1)C(c1ccccc1)C(c1ccccc1)C2 (configuration not stated)
inactive: [1] -2.85% | [2] -8.65% | [3] 3.8% | [4] -27.4% | [5] -9.5% | [6] 0.15%

O=C1OI(OI2OC(=O)c3ccccc32)c2ccccc21 (tested in a mixture with another compound)
inactive: [1] 11.7% | [2] -9.6% | [3] -19.1% | [4] -9.85% | [5] 17.9% | [6] 9.45%

CCOC(=O)CCOc1ccccc1
inactive: [1] 8% | [2] 9.1% | [3] 8.45% | [4] 3.8% | [5] -0.85% | [6] 22.8%

O=C(CCC/C(CC(=O)c1ccc(Cl)cc1)=N\NC(=O)c1cc2ccccc2cc1O)Nc1cccc([N+](=O)[O-])c1
inactive: [1] 52% | [2] 47.2% | [3] 52.9% | [4] 25.6% | [5] 6% | [6] 56.8%

CC1=C(C(=O)Nc2cccc3c2C(=O)NC3=O)CC(C(=O)Nc2cccc3c2C(=O)NC3=O)=C(C)N1
inactive: [1] -51% | [2] -18.6% | [3] -6.15% | [4] -25.8% | [5] -10.9% | [6] -25.8%

C[C@@]1(NC(=O)Cc2ccccc2)C(=O)N2CCS[C@@]21c1ccccc1
inactive: [1] 0.4% | [2] 0.8% | [3] -20.6% | [4] -3.2% | [5] 12.8% | [6] 1.95%

Oc1ccccc1-c1nc2ccccc2s1
inactive: [1] -0.25% | [2] -37% | [3] 7.85% | [4] -2.7% | [5] 10.3% | [6] -10.2%

Cc1cc(C)c2cccc-2c(C)c1
inactive: [1] -11.8% | [2] -11.3% | [3] -12.3% | [4] -6.15% | [5] -4.9% | [6] -9.95%

CC(C(=O)O)C(Nc1ncnc2c1ncn2C1OC(CO)C(O)C1O)C(=O)O (configuration not stated)
inactive: [1] -8.4% | [2] -12.2% | [3] -27.6% | [4] -2.1% | [5] 3.5% | [6] -26.4%

COC(=O)C(C(=O)C(=O)Nc1ccc(C)cc1C)c1nc2ccc([N+](=O)[O-])cc2[nH]c1=O (configuration not stated)
inactive: [1] 9.05% | [2] -1.7% | [3] 4.05% | [4] 7.95% | [5] 4.2% | [6] 6.65%

O=C(CCCn1ccnc1[N+](=O)[O-])NCCn1ccnc1[N+](=O)[O-]
inactive: [1] 5.95% | [2] 9.35% | [3] -9.9% | [4] 17.4% | [5] -11.8% | [6] -12.3%

Cn1c(CC(O)(C(F)(F)Cl)C(F)(F)Cl)cc(=O)n1-c1ccccc1
inactive: [1] 41.6% | [2] 1.3% | [3] 8.7% | [4] 6.25% | [5] 7% | [6] 7.2%

Cc1cc(-n2nnc3ccccc3c2=O)on1
inactive: [1] -21.2% | [2] -30.7% | [3] -17.1% | [4] -9.5% | [5] -26% | [6] 2.5%

NC(Cc1ccccc1)C(=O)NCC(=O)O (configuration not stated) (H-[ξF]-Gly-OH)
inactive: [1] -7.45% | [2] 8.65% | [3] -6.35% | [4] -26.4% | [5] -11.7% | [6] -12.3%

Cc1csc(-c2ccncc2)n1
inactive: [1] 6.05% | [2] 6.9% | [3] -1.55% | [4] -8.3% | [5] 20.5% | [6] -5.35%

C[C@@H]1CN(c2ccccc2)C[C@H](C)OS(=O)O1 (some centres not stated)
inactive: [1] 2.65% | [2] -1.95% | [3] -12.8% | [4] -16.6% | [5] -6.95% | [6] -0.7%

Cc1nnc2cc1CCCCCCCCC2
inactive: [1] 11.8% | [2] 6.25% | [3] 4.8% | [4] 5.2% | [5] -10.8% | [6] 4.9%

O=C(Nc1ccccc1)Oc1ccc(C2CCCCC2)cc1
inactive: [1] 14.7% | [2] 22.1% | [3] 8.2% | [4] 0.95% | [5] 23.3% | [6] 54.6%

CCOC(=O)C(C#N)(C1C=CCC1)C1C=CCC1 (configuration not stated)
inactive: [1] -1.9% | [2] -0.1% | [3] 14.3% | [4] 43.9% | [5] 46.3% | [6] 13.3%

CC(=O)C1CC=C(C)CC1 (configuration not stated)
inactive: [1] -6.8% | [2] -9.55% | [3] 15.8% | [4] 14.6% | [5] -2.85% | [6] 2.6%

CC(C)(C)C(c1ccccc1)[N+](C)(C)C (configuration not stated)
inactive: [1] -22.2% | [2] -2% | [3] -2.05% | [4] 18.9% | [5] 15.2% | [6] 29.9%

Nc1ccc(Cc2ccc(N)c(Br)c2)cc1Br
inactive: [1] -0.75% | [2] 13.9% | [3] 25.1% | [4] -19.3% | [5] -14.8% | [6] 32.4%

Cc1cc(C)n(/N=C/c2ccccc2[N+](=O)[O-])c(=O)c1C#N
inactive: [1] 4.65% | [2] 9.4% | [3] -2.75% | [4] -0.25% | [5] -2.35% | [6] -6.85%

CC(=O)NCCCOc1ccc(N)cc1
inactive: [1] -3.7% | [2] 4.05% | [3] -0.4% | [4] -27.1% | [5] -2.3% | [6] -11.9%

COC(=O)c1ccc(CSc2ccccc2NC(=S)Nc2cccc(C(F)(F)F)c2)o1
inactive: [1] -3.65% | [2] -20.2% | [3] -1.15% | [4] 4.65% | [5] -18.4% | [6] -7.6%

NC(=O)C(CCc1ccccc1)(CCc1ccccc1)c1ccc2ccccc2c1
inactive: [1] 19.5% | [2] 11.2% | [3] -2.85% | [4] 6.6% | [5] 29.8% | [6] 46%

CC(CC(C)(C)C)C(=O)O (configuration not stated)
inactive: [1] -4.05% | [2] -5.75% | [3] 2.55% | [4] 1.2% | [5] 6.85% | [6] 7.25%

O=C1CCC(=O)N2C(=O)CCC(=O)N12
inactive: [1] -33.5% | [2] -26.3% | [3] -18.9% | [4] -15.3% | [5] 0.45% | [6] 3.45%

CC1CN(Cc2ccccc2)C(=O)C1=O (configuration not stated)
inactive: [1] -20.4% | [2] 17.1% | [3] -21.3% | [4] -12.7% | [5] -9.8% | [6] -11.9%

COC(=O)C(Cc1ccccc1)NC(=O)C1CSC(C)(C)N1C=O (configuration not stated)
inactive: [1] 3.25% | [2] 16.4% | [3] 21.6% | [4] 3.05% | [5] 22.8% | [6] -20.4%

CCOC(=O)N1CCN(CCO)CC1
inactive: [1] -19.9% | [2] 2.65% | [3] 2.35% | [4] -34% | [5] 3.05% | [6] -8.25%

CCCNCC(O)CNc1ccc(Cl)cc1 (configuration not stated)
inactive: [1] 3.1% | [2] -7.15% | [3] 2.05% | [4] -9.4% | [5] -4.3% | [6] 5.65%

C#CCCOC(=O)c1ccccc1OC(C)=O
inactive: [1] -0.8% | [2] -9.55% | [3] -2.3% | [4] 11.5% | [5] 7.15% | [6] 5.15%

CCCCC1(C(=O)NC(=Nc2ccccc2)Nc2ccccc2)CCOC1=O (configuration not stated)
inactive: [1] 4.3% | [2] 8.15% | [3] -2.55% | [4] -11.9% | [5] -2.95% | [6] 4.9%

Cc1cc(C)c(C#[N+][O-])c(C)c1C#[N+][O-]
inactive: [1] 5.9% | [2] 8.1% | [3] -5.8% | [4] 13.7% | [5] -1.1% | [6] 15.4%

COC(=O)C1CC=CCC1 (configuration not stated)
inactive: [1] 23.1% | [2] -8.05% | [3] 6.85% | [4] 14.2% | [5] 1.15% | [6] 32.4%

c1ccc(C2=NC3CCCCC3S2)cc1 (configuration not stated)
inactive: [1] 2.95% | [2] -10.6% | [3] 3.7% | [4] -32.3% | [5] -5.55% | [6] -2.75%

CCOP(=O)(OCC)C([O][Sb]([O]CC(C)Cl)[O]CC(C)Cl)c1ccc(OC)cc1 (configuration not stated)
inactive: [1] -41.9% | [2] -4.85% | [3] -10.9% | [4] -2.45% | [5] 2.05% | [6] -18.6%

C[N+](C)(C)CC(=O)N/N=C(\Cc1nc2ccc([N+](=O)[O-])cc2[nH]c1=O)C(=O)Nc1nc2ccc([N+](=O)[O-])cc2s1
inactive: [1] 47.2% | [2] 29.9% | [3] 24.6% | [4] -6.05% | [5] 53.2% | [6] 16.9%

O=C(O)Cn1c(=O)n(CC(=O)O)c2ccccc21
inactive: [1] 6.85% | [2] -4.95% | [3] -4.2% | [4] -10% | [5] 3.25% | [6] -7.65%

Source: PubChem BioAssay (NCI)
